The results in this text go back to PubChem BioAssay AID743286 (National Center for Advancing Translational Sciences (NCATS), 2014).

Out of some 1,100 compounds screened, about 340 (31%) were called active. Roughly 40% stayed inconclusive and do not appear here. The call rests on the fitted dose curve; in most records, active means well fitted inhibition curve with a large enough effect; inconclusive means small, poorly fitted or top-dose-only effect; inactive means flat fitted curve, though single readings scatter. Only a sample is shown. Entries that show only a call come without a potency.
Potency means the concentration at half of the fitted maximal effect.

Phosphatidylinositol 5-phosphate 4-kinase type-2 alpha (Homo sapiens), sequence (P48426 whole entry, looked up, canonical isoform): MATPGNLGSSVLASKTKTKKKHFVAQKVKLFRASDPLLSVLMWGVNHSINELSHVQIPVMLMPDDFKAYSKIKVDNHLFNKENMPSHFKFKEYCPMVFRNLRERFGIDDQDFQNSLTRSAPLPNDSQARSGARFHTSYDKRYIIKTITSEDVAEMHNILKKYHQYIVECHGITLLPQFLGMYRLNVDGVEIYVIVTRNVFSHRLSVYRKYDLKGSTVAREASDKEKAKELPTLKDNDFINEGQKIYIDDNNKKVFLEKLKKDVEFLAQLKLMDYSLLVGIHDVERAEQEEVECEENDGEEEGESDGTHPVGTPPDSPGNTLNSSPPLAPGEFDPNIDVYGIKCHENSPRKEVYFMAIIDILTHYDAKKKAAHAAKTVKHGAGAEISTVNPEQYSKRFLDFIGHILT

This experiment has as its target Phosphatidylinositol 5-phosphate 4-kinase type-2 alpha (Homo sapiens) (UniProt P48426). Briefly: qHTS for Inhibitors of PI5P4K: Confirmation in Primary Assay. Further: nearly all actives have a fitted effect of over 65% in size. As to conditions: PI5P4Kalpha enzyme, ADP-Glo luminescence, 60 min; series mostly up to 76.9 µM. An excerpt: In addition to finding PI5P, we discovered the type II phosphatidylinositol 5-phosphate 4-kinase (PI5P4K) family (alpha, beta, gamma isoforms) that catalyze the conversion of PI5P to PI(4,5)P2. Alternatively, PI(4,5)P2 can also be synthesized through phosphatidylinositol-4-phosphate (PI4P) by the type I phosphatidylinositol 4-phosphate 5-kinases (PI4P5K). These PI5P4K enzymes therefore represent one way by which cells can regulate endogenous PI5P levels and play important roles in insulin signaling and in stress responses. […] A qHTS PI5P4K-alpha ADP-Glo assay was developed to identify specific modulators of human PI5P4K, phosphatidylinositol-5-phosphate 4-kinase (Type II PIPK). This assay was screened against the MLSMR containing ~400,000 small molecules (PubChem AID 652105). To confirm that the hits were not interacting with the detection enzyme system, a 1536-well counterscreen against the ADP-Glo kit (Promega) was utilized, as described in Davis et al., 2013 [1]. Davis et al., PLoS One. 2013;8(1):e54127. NIH Chemical Genomics Center [NCGC] NIH Molecular Libraries Probe Centers Network [MLPCN] MLPCN Grant: MH096575 Assay Submitter (PI): Atsuo Sasaki, Beth Israel Deaconess Medical Center
2 microL of PI5P4Kalpha/substrate buffer (columns 1-2, 5-48) are dispensed into Greiner white solid bottom 1536-well assay plates; column 3 receives only PI5P4Kalpha buffer as 0x substrate controls; column 4 receives only substrate buffer as 0x PI5P4Kalpha controls. Final assay buffer consists of 0.038 M HEPES pH 7.4, 0.28 mM EGTA, 0.1% CHAPS, and 5% DMSO (final concentration). Compounds are then transferred via Kalypsys pin tool equipped with 1536-pin array (10 nL slotted pins, V&P Scientific, San Diego, CA). Following addition of compound, 1 microL of ATP (5 microM final concentration, all columns) is added to initiate the reaction. ATP is diluted in an assay buffer consisting of 0.02 M HEPES pH 7.4, 60 mM MgCl2, 15 microM ATP, and 0.1% CHAPS. The plates are then incubated at room temperature for 60 minutes. ADP-Glo reagent 1 is added (2 microL) and plates incubated for 45 minutes, before ADP-Glo reagent 2 (4 microL) is added and plates incubated for 30 minutes. They are then transferred to a ViewLux high-throughput CCD imager (PerkinElmer) wherein single end-point measurements of luminescence are acquired using a clear filter.
In general terms: Quantitative high-throughput screening tests each substance at several concentrations.
`COc1ccc(-c2cc(C(=O)Nc3ccccc3O)c3ccccc3n2)cc1`: the Potency entry was “inactive”.

In the case of `O=C(CSc1ncnc2sc3c(c12)CCC3)N1CCOCC1`, the Potency result is “inactive”.

As to `O=C(O)CCC(=O)N1CCC(n2nnc3cc(C(F)(F)F)ccc32)CC1`, the Potency result was “inactive”.

Regarding `COc1ccc(C(C(=O)NC2CCCC2)N(C(=O)c2snc(C(N)=O)c2N)c2cccc(O)c2)cc1` (stereo not given), the Potency entry is “inactive”.

Regarding `CCOc1ccc(Cl)cc1S(=O)(=O)n1cnc2ccccc21`, the Potency entry is “inactive”. Under `O=C(CSc1nc2c(cnn2-c2cccc(Cl)c2)c(=O)[nH]1)NCC1CCCO1` (stereo not given) stands “inactive”; under `COc1cc(C(=O)Nc2scc(-c3ccc(Br)cc3)c2C(=O)O)cc(OC)c1OC`, 5.62 µM (active).

On to `O=C(Oc1ccc(N(Cc2cccs2)C2=NS(=O)(=O)c3ccccc32)cc1)c1ccccc1Cl`, for which the Potency entry was “inactive”. With `COc1ccc(CCNC(=O)CNCC(c2ccccc2)N(C)C)cc1OC` (stereo not given) the entry was “inactive”. Turning to `Cc1cccc(NC(c2ccc(O)cc2)c2ccc3ccc(C)nc3c2O)n1` (stereo not given), the Potency is 22.4 µM (active). With `O=C(Oc1ccc2c(c1)OCO2)c1cc2c(s1)CCC2` the figure was 2.24 µM (active); with `Cc1ccc(N(C(=O)CNC(=O)c2ccco2)C(C(=O)NC2CCCC2)c2cccnc2)c(C)c1` (stereo not given), “inactive”; with `O=C(Nc1nnc(SCc2ccc(Cl)cc2)s1)c1ccco1`, “inactive”. With `COc1ccc(CNC(=O)CCCn2nc(C)c([N+](=O)[O-])c2C)cc1OC` the entry was “inactive”; with `O=C(CSc1nc(-c2ccccc2)cc(=O)[nH]1)N1CCc2ccccc21`, “inactive”.

With `CN1OC[C@@H]2CN3C(=O)N(c4cccc5ccccc45)c4ccccc4[C@@H]3C[C@@H]21`, the Potency entry was “inactive”. With `COc1ccc(NC(=O)CSc2sc3c(O)cc(=O)[nH]c3c2C#N)c(OC)c1` the figure was 14.1 µM (active); with `COc1ccc2c([N+](=O)[O-])c(Cl)[nH]c2c1`, 10 µM (active); with `COCCNC(=O)c1cc(-c2ccccc2)sc1N`, “inactive”. Under `Cc1cccc2cc(CN(Cc3cccnc3)C(=S)NCCCN(C)C)c(=O)[nH]c12` stands “inactive”; under `NC(=O)[C@@H]1CC2(CC(c3cccc(NC(=O)COc4ccc(Cl)cc4)c3)=NO2)CN1C(=O)COc1ccc(Cl)cc1` (stereo not given in full), “inactive”. Under `O=S(=O)(Nc1ccccc1N1CCCCC1)c1ccc(Cl)s1` stands “inactive”; under `CCN(CC(=O)Nc1ccc(NC(C)=O)cc1)Cc1c(O)ccc2cc(Br)ccc12`, 15.8 µM (active).

On to `COc1cc(Cn2c3ccc(NC(=O)CCc4ccccc4)cc3c(=O)n2C)ccc1F`, for which the Potency entry is “inactive”.

As to `CCOc1ccc(S(=O)(=O)N(C(=O)c2ccco2)c2cc3sc(=O)oc3c3ccccc23)cc1`, the Potency entry was “inactive”.

In the case of `Cc1ccc(Nc2nc(C)c3c(n2)CC(C)CC3=O)c(C)c1` (stereo not given), the Potency entry was “inactive”. Under `CC1(C(=O)NS(=O)(=O)C2CC2)CCN(C(=O)c2ccccc2F)C1` (stereo not given) stands “inactive”. Under `Cc1oc(-c2ccc(Cl)cc2)cc1-c1nn2c(-c3ccoc3C)nnc2s1` stands 14.1 µM (active); under `O=C(Nc1ccc(O)c2c(=O)cc(-c3ccccc3Cl)oc12)c1ccc(Cl)c(Cl)c1`, “inactive”; under `O=C(NC1CCC(O)CC1)c1cc(-c2ccco2)nc2ccccc12` (stereo not given), 12.6 µM (active).

With `O=C(NC1CC1)C1=C[C@@H](c2c[nH]c3ccccc23)C[C@@H](OCc2ccc(CO)cc2)O1`, the Potency result is “inactive”. Under `CC(C)(C)c1ccc(NC(=O)C2=CC=CN3CCS(=O)(=O)N=C23)cc1` stands “inactive”; under `O=C(NC(c1ccc(Cl)cc1)c1cc(Cl)c2cccnc2c1O)c1cccnc1` (stereo not given), 22.4 µM (active); under `O=C(NC1CC1)c1ccc(NC(=O)C2CCC2)cc1`, “inactive”. With `Cc1cc2nc(NC(=O)C3(C)CCN3C(=O)C(C)C)[nH]c2cc1C` (stereo not given) the entry was “inactive”. Regarding `COc1ccc(S(=O)(=O)N2CCCC(C(=O)Nc3cccnc3)C2)cc1Cl` (stereo not given), the Potency entry is “inactive”.

On to `Cc1cccnc1NC(=O)CSc1nnc(COc2ccc(C(C)C)cc2)n1C`, for which the Potency result is “inactive”. In the case of `COc1ccc(CCNC(=O)C2CC(c3cccc(F)c3)=NO2)cc1` (stereo not given), the Potency result is “inactive”. With `CCN(CC)C(=O)c1[nH]cnc1C(=O)Nc1ccc(OC)cc1` the entry was “inactive”; with `Cc1ccc(C(c2cc(Cl)c3cccnc3c2O)N2CCN(C)CC2)cc1` (stereo not given), 15.8 µM (active). For `O=C(O)c1ccc(Cl)c(S(=O)(=O)Nc2ccc3[nH]c(=O)[nH]c3c2)c1`, the Potency entry was “inactive”. Under `COc1ccccc1CNc1nc(Nc2cccc(-c3cnco3)c2)c2sccc2n1` stands “inactive”. Regarding `COc1ccc(N(C(=O)c2ccccc2)S(=O)(=O)c2cccs2)cc1`, the Potency result was “inactive”. With `Cc1sc(NC(=O)c2sc3nc4c(C)cccc4cc3c2N)c(C#N)c1C` the figure was 11.2 µM (active); with `NC(=O)c1c(NC(=O)c2ccccc2)sc2c1CCC2`, 25.1 µM (active); with `Cc1ccc(CSCC(=O)N2CCOCC2)cc1`, “inactive”.

`Cc1cc(C)c(NC(=O)OCCN2CCOCC2)c(C)c1`: the Potency entry is “inactive”.

Consider `Cc1ccc(S(=O)(=O)N2[C@@H](c3ccc(C(C)(C)C)cc3)C(C(=O)O)=CC[C@H]2c2ccc(C(C)C)cc2)cc1`, for which the Potency entry is “inactive”. As for `Nc1nc(Nc2ccccc2F)sc1C(=O)c1ccccc1`, the Potency was 14.1 µM (active). Under `CCn1c(C(=O)OC)cc2c1ccn2-c1ccc(F)cc1` stands “inactive”; under `NC(=S)c1cc2ccc(O)cc2oc1=O`, 14.1 µM (active). With `CN(C)C(=O)c1ccc(NC(=O)COC(=O)C2=COCCO2)cc1` the entry was “inactive”; with `Cc1nc(CS(=O)(=O)c2ccccc2)cc(N2CCOCC2)n1`, “inactive”.

For the compound `CCOC(=O)CSc1nc2ccc(NC(=O)CSc3nnnn3Cc3ccccc3)cc2s1`, the Potency result was “inactive”.

In the case of `Cc1cc(C(=O)OCC(=O)Nc2c(F)cccc2F)c(C)n1-c1ccccc1`, the Potency result was “inactive”. With `Cc1cccc(S(=O)(=O)NC(=O)C2(C)CCN2C(=O)Cc2cc(F)ccc2F)c1` (stereo not given) the entry was “inactive”. As to `O=C(NCc1cc([N+](=O)[O-])ccc1O)c1cccc(NS(=O)(=O)c2ccccc2)c1`, the Potency was 14.1 µM (active). As for `CN(C(=O)c1ccc(Br)o1)C1CCS(=O)(=O)C1` (stereo not given), the Potency entry was “inactive”. Under `CC(=O)Nc1ccc(NC(=S)Nc2ccc(Br)cc2)cc1` stands “inactive”; under `CCCCOc1ccc(S(=O)(=O)NC(=O)C2(C)CCN2C(=O)CCc2ccccc2)cc1` (stereo not given), “inactive”; under `CC(C)NC(=O)N1c2ccccc2Sc2ccccc21`, “inactive”. With `COc1cc2nc(Nc3ccc(C)c(Cl)c3)nc(N)c2cc1OC` the figure was 15.8 µM (active).

Take `CCCCCCNC(=O)c1cc(-c2ccco2)nc2ccccc12`: the Potency was 7.08 µM (active).

In the case of `COCCN(CC(=O)NCC1CCCO1)C(=O)CCC(=O)Nc1ccccn1` (stereo not given), the Potency entry is “inactive”. `COc1ccc2nc(-c3ccco3)c(-c3ccco3)nc2c1`: the Potency is 10 µM (active). Under `COc1cc(Br)cc(CNc2ccc(F)c([N+](=O)[O-])c2)c1O` stands “inactive”. With `Cc1ccc(CNC(=O)CSc2ncccn2)cc1` the entry was “inactive”; with `O=c1cc(-c2ccccc2)[nH]n1-c1nc2ccccc2[nH]1`, 15.8 µM (active); with `S=C(NCc1ccccc1)N1CCc2ccccc2C1`, “inactive”. `c1ccc2c(OCCCCN3CCOCC3)cccc2c1`: the Potency result was “inactive”. Under `O=C(c1ccccc1)c1ccc2nc(-c3ccco3)c(-c3ccco3)nc2c1` stands 4.47 µM (active); under `O=C(c1ccc(Br)cc1)c1cc2ccc(O)cc2oc1=O`, 11.2 µM (active).

`CCN1CCN(Cc2ccc(NC(=O)c3cc(NC(=O)c4cc5cccc(OC)c5o4)cc(OC)c3)cc2C(F)(F)F)CC1`: the Potency was 25.1 µM (active).

On to `NS(=O)(=O)c1ccc(NC(=O)C2Cc3ccccc3CN2C(=O)c2ccco2)cc1` (stereo not given), for which the Potency is 14.1 µM (active).

Take `O=[N+]([O-])c1ccc(-c2cc(-c3ccc(Cl)cc3)n[nH]2)cc1`: the Potency result is “inactive”. Under `O=C(COc1cccc2ccccc12)Nc1ccc(Cl)cc1C(=O)O` stands 25.1 µM (active); under `CC(C)(C)NC(=O)Nc1ccc(Cn2cc(C(F)(F)F)ccc2=O)cc1`, “inactive”. For the compound `Cc1cc(C)c2c(N)c(C(=O)Nc3c(C)n(C)n(-c4ccccc4)c3=O)sc2n1`, the Potency result is “inactive”.

For `Cc1cc(C(=O)OCC(=O)Nc2cc(S(=O)(=O)N3CCOCC3)ccc2Cl)c(C)o1`, the Potency result is “inactive”. With `Cc1ccc(C)c(OC(C)C(=O)Nc2ccc(S(=O)(=O)Nc3nccs3)cc2)c1` (stereo not given) the entry was “inactive”; with `COc1ccc2[nH]c(=O)c(CN(Cc3nnnn3Cc3ccco3)C3CCCCC3)cc2c1`, “inactive”. With `COc1ccc(C(=O)N2CCCC2(C)C(=O)O)cc1C(F)(F)F` (stereo not given), the Potency entry was “inactive”.

As to `O=C(COc1ccc2ccccc2c1)Nc1cccc(C(=O)Nc2ccccc2C(=O)O)c1`, the Potency was 20 µM (active). With `Cc1cc(NS(=O)(=O)c2ccc(NC(=O)COc3ccc(Br)cc3)cc2)nc(C)n1` the entry was “inactive”; with `O=C(Cc1cccs1)N(CC1CCCO1)C1(C(=O)NC2CCCCC2)CCCCC1` (stereo not given), “inactive”; with `Cc1cc2nc(-c3ccco3)c(Cc3cccc(F)c3)n2c(C)c1Br`, 6.31 µM (active). With `O=S(=O)(NCCC1=CCCCC1)c1cccc(S(=O)(=O)N2CCOCC2)c1` the entry was “inactive”; with `COc1ccc(C(=O)N2CCC(C(=O)Nc3ccc(C)cc3)CC2)cc1`, “inactive”; with `Cc1ccc(-c2cc(C(=O)NCc3ccco3)c3ccccc3n2)o1`, 14.1 µM (active).

For the compound `COc1ccc(CCCc2nnc(SCc3nc4ccccc4c(=O)[nH]3)n2C)cc1`, the Potency result is “inactive”.

`COc1ccccc1NC(=O)CSc1sc2c(O)cc(=O)[nH]c2c1C#N`: the Potency was 10 µM (active).

Consider `Cc1ccc(C)c(C2=NNC(=NCc3ccccc3)SC2)c1`, for which the Potency entry was “inactive”.

With `CC1CCCC(C)N1C(=O)COC(=O)CNC(=O)c1ccccc1` (stereo not given), the Potency result was “inactive”.

As to `CCCCn1c(=O)[nH]c(=O)c2c1nc(-c1ccc(-c3ccccc3Br)o1)n2CC`, the Potency entry is “inactive”. In the case of `NS(=O)(=O)c1cc(C(=O)NC2CCSc3ccccc32)ccc1Cl` (stereo not given), the Potency is 0.891 µM (active). Under `CCN1CCN(Cc2ccc(NC(=O)c3ccc(C)c(NC(=O)c4cc(-c5ccc(Br)cc5)n[nH]4)c3)cc2C(F)(F)F)CC1` stands 28.2 µM (active); under `O=C1Nc2ccc(C(=O)c3ccco3)cc2/C1=C/c1cc(Cl)c(O)c(Cl)c1`, 0.207 µM (active); under `O=C(NCc1ccccc1)C(c1ccccc1)n1c(=O)c(-c2ccco2)nc2ccccc21` (stereo not given), “inactive”. Under `CCOC(=O)[C@]12CCCC=C1N(Cc1ccccc1)C(=O)[C@H](CC(=O)NCCCOC)C2` stands “inactive”; under `COc1ccc(N2CC(O)=C(c3nc(-c4ccccc4)cs3)C2=N)cc1`, “inactive”.
